Each structure is given as a SMILES string. Calls of active or inactive are those of the source. Where a call stands in place of a potency, no number is given. The call rests on the fitted dose curve; in most records, active means well fitted curve in the direction sought with a large enough effect in the repeat runs; inconclusive means weak or mixed curves; inactive means flat fitted curve, though single readings scatter.

The nature of the first assay: qHTS assay to test for compound auto fluorescence at 535 nm (green) in HEK293 cells (AID 720680). Conditions: green autofluorescence 485/535 nm; series mostly up to 91.3 µM; fluorescence, % of fluorescein: at the top concentration. (In qHTS, concentration-response curves come from the screen itself.)
For the molecule `CC1(C)S[C@@H]2[C@H](NC(=O)[C@H](N)c3ccccc3)C(=O)N2[C@H]1C(=O)O`, the Potency entry is “inactive”.
Still for that read-out and setting: then `CN(C)CCOC(C)(c1ccccc1)c1ccccn1` (stereo unspecified), with “inactive”.
As to `COc1ccc(OC(F)(F)F)cc1CN[C@H]1CCCN[C@H]1c1ccccc1`, the “fluorescence, % of fluorescein” value is -0.0111% (inactive).
On to `CCCCCCCCCCCCCCCC[N+](C)(C)Cc1ccccc1`, for which the Potency entry was “inactive”.
On the same count and under the same terms, then `Cc1cn([C@H]2C=C[C@@H](CO)O2)c(=O)[nH]c1=O`, with “inactive”.
As to `Nc1ccc(O)c([N+](=O)[O-])c1`, the “fluorescence, % of fluorescein” value is -0.349% (inactive).
For `CC(O)(P(=O)(O)O)P(=O)(O)O`, the Potency result is “inactive”.
Same read-out and setting: then `Cc1cc(C)nc(NS(=O)(=O)c2ccc(N)cc2)n1`, with “inactive”.
Still for that read-out and setting: the result for `CN(C)C(=S)SC(=S)N(C)C` reads “inactive”; that for `NC1CCCCC1`, “inactive”; that for `Nc1c(N=Nc2ccc(-c3ccc(N=Nc4cc(S(=O)(=O)O)c5ccccc5c4N)cc3)cc2)cc(S(=O)(=O)O)c2ccccc12`, “inactive”.
As for `CCCCOC(=O)c1ccc(O)cc1`, the Potency entry was “inactive”.
The same measure, in the same setting: then `CC(C)C(=O)Nc1ccc([N+](=O)[O-])c(C(F)(F)F)c1`, with “inactive”.
`Nc1ccc([N+](=O)[O-])cc1O`: the “fluorescence, % of fluorescein” value is -0.471% (inactive).
As to `Cc1cccc(C)c1`, the Potency result is “inactive”.
On the same count and under the same terms, the result for `CN(C)CCOC(c1ccccc1)c1ccccc1` reads “inactive”.
The same measure, in the same setting: the result for `CN1CCc2cccc3c2[C@H]1Cc1ccc(O)c(O)c1-3` reads “inactive”.
On the same count and under the same terms, then `Nc1c2c(nc3ccccc13)CCCC2`, with “inactive”.
`CCCCCCCCCCCC[N+](C)(C)Cc1ccccc1`: the Potency result was “inactive”.
Same read-out and setting: the result for `COc1ccc2c(c1)c(CC(=O)O)c(C)n2C(=O)c1ccc(Cl)cc1` reads “inactive”.
For `Oc1ccccc1`, the Potency entry is “inactive”.
For `COc1cccc(O)c1O`, the “fluorescence, % of fluorescein” value was -0.076% [at 95.7 µM] (inactive).
`Nc1ccc(S(N)(=O)=O)cc1`: the Potency entry is “inactive”.
On the same count and under the same terms, the result for `O=C1c2c(O)cccc2Cc2cccc(O)c21` reads “inactive”; that for `CC(=O)Nc1c(I)c(NC(C)=O)c(I)c(C(=O)O)c1I`, “inactive”; that for `Cn1c(=O)c2c(ncn2C)n(C)c1=O`, “inactive”.
The same measure, in the same setting: then `CNNCc1ccc(C(=O)NC(C)C)cc1`, with “inactive”.
Take `NC(=O)n1c(O)c(C(=O)c2cccs2)c2cc(Cl)ccc21`: the “fluorescence, % of fluorescein” value is 0.0084% [at 46 µM] (inactive).
For `O=C1O[C@H]([C@@H](O)CO)C(O)=C1O`, the Potency result is “inactive”.

A short description of a further assay: qHTS assay to test for compound auto fluorescence at 460 nm (blue) in HEK293 cell free culture (AID 720681). Conditions: cell-free medium, autofluorescence 405/460 nm (blue); series mostly up to 91.3 µM; fluorescence, % of fluorescent control: at the top concentration. In outline: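 Compounds were added to cell-free DMEM with 10% FBS and fluorescence read directly. The blue channel used 405 nm excitation and 460 nm emission, with triamterene as the reference fluorophore.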
As for `CC1(C)S[C@@H]2[C@H](NC(=O)[C@H](N)c3ccccc3)C(=O)N2[C@H]1C(=O)O`, the Potency entry is “inactive”.
As for `CN(C)CCOC(C)(c1ccccc1)c1ccccn1` (stereo unspecified), the Potency entry is “inactive”.
Regarding `COc1ccc(OC(F)(F)F)cc1CN[C@H]1CCCN[C@H]1c1ccccc1`, the “fluorescence, % of fluorescent control” value is -0.0371% (inactive).
Turning to `CCCCCCCCCCCCCCCC[N+](C)(C)Cc1ccccc1`, the Potency result is “inactive”.
On the same count and under the same terms, the result for `Cc1cn([C@H]2C=C[C@@H](CO)O2)c(=O)[nH]c1=O` reads “inactive”.
`Nc1ccc(O)c([N+](=O)[O-])c1`: the “fluorescence, % of fluorescent control” value was -0.324% (inactive).
Consider `CC(O)(P(=O)(O)O)P(=O)(O)O`, for which the Potency result is “inactive”.
As to `Cc1cc(C)nc(NS(=O)(=O)c2ccc(N)cc2)n1`, the Potency result is “inactive”.
On the same count and under the same terms, then `CN(C)C(=S)SC(=S)N(C)C`, with “inactive”; and `NC1CCCCC1`, with “inactive”; and `Nc1c(N=Nc2ccc(-c3ccc(N=Nc4cc(S(=O)(=O)O)c5ccccc5c4N)cc3)cc2)cc(S(=O)(=O)O)c2ccccc12`, with “inactive”.
For the molecule `CCCCOC(=O)c1ccc(O)cc1`, the Potency entry was “inactive”.
The same measure, in the same setting: the result for `CC(C)C(=O)Nc1ccc([N+](=O)[O-])c(C(F)(F)F)c1` reads “inactive”.
`Nc1ccc([N+](=O)[O-])cc1O`: the “fluorescence, % of fluorescent control” value is -1.11% (inactive).
Regarding `Cc1cccc(C)c1`, the Potency result is “inactive”.
On the same count and under the same terms, the result for `CN(C)CCOC(c1ccccc1)c1ccccc1` reads “inactive”.
Still for that read-out and setting: then `CN1CCc2cccc3c2[C@H]1Cc1ccc(O)c(O)c1-3`, with “inactive”; and `Nc1c2c(nc3ccccc13)CCCC2`, with “inactive”; and `CCCCCCCCCCCC[N+](C)(C)Cc1ccccc1`, with “inactive”.
As to `COc1ccc2c(c1)c(CC(=O)O)c(C)n2C(=O)c1ccc(Cl)cc1`, the Potency entry is “inactive”.
Same read-out and setting: the result for `Oc1ccccc1` reads “inactive”.
Take `COc1cccc(O)c1O`: the “fluorescence, % of fluorescent control” value is 0.0208% [at 95.7 µM] (inactive).
As for `Nc1ccc(S(N)(=O)=O)cc1`, the Potency result was “inactive”.
On the same count and under the same terms, then `O=C1c2c(O)cccc2Cc2cccc(O)c21`, with “inactive”; and `CC(=O)Nc1c(I)c(NC(C)=O)c(I)c(C(=O)O)c1I`, with “inactive”; and `Cn1c(=O)c2c(ncn2C)n(C)c1=O`, with “inactive”.
Same read-out and setting: then `CNNCc1ccc(C(=O)NC(C)C)cc1`, with “inactive”.
Consider `NC(=O)n1c(O)c(C(=O)c2cccs2)c2cc(Cl)ccc21`, for which the “fluorescence, % of fluorescent control” value was -0.0058% [at 46 µM] (inactive).
In the case of `O=C1O[C@H]([C@@H](O)CO)C(O)=C1O`, the Potency entry was “inactive”.

The nature of a further assay: qHTS assay to test for compound auto fluorescence at 535 nm (green) in HEK293 cell free culture (AID 720682). Conditions: cell-free medium, green autofluorescence 485/535 nm; series mostly up to 91.3 µM; activity change: at the top concentration. An outline of the steps: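 No cells present: wells hold DMEM supplemented with 10% FBS, into which compound or vehicle is pinned. Green emission is then recorded (485 nm excitation, 535 nm emission) and scaled to fluorescein.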
`COc1ccc(OC(F)(F)F)cc1CN[C@H]1CCCN[C@H]1c1ccccc1`: the “activity change” value was -0.0327% (inactive).
Consider `CCCCCCCCCCCCCCCC[N+](C)(C)Cc1ccccc1`, for which the Potency entry is “inactive”.
On the same count and under the same terms, then `Cc1cn([C@H]2C=C[C@@H](CO)O2)c(=O)[nH]c1=O`, with “inactive”.
As to `Nc1ccc(O)c([N+](=O)[O-])c1`, the “activity change” value is -0.436% (inactive).
For `NC1CCCCC1`, the Potency result was “inactive”.
In the case of `Nc1c(N=Nc2ccc(-c3ccc(N=Nc4cc(S(=O)(=O)O)c5ccccc5c4N)cc3)cc2)cc(S(=O)(=O)O)c2ccccc12`, the Potency entry is “inactive”.
Same read-out and setting: then `CCCCOC(=O)c1ccc(O)cc1`, with “inactive”.
The same measure, in the same setting: then `CC(C)C(=O)Nc1ccc([N+](=O)[O-])c(C(F)(F)F)c1`, with “inactive”; and `CN(C)CCOC(c1ccccc1)c1ccccc1`, with “inactive”.
Regarding `CN1CCc2cccc3c2[C@H]1Cc1ccc(O)c(O)c1-3`, the Potency entry was “inactive”.
Turning to `COc1ccc2c(c1)c(CC(=O)O)c(C)n2C(=O)c1ccc(Cl)cc1`, the Potency result was “inactive”.
Still for that read-out and setting: the result for `Oc1ccccc1` reads “inactive”.
In the case of `COc1cccc(O)c1O`, the “activity change” value is 0.0121% [at 95.7 µM, stronger effect = higher value] (inactive).
As for `O=C1c2c(O)cccc2Cc2cccc(O)c21`, the Potency result was “inactive”.
On the same count and under the same terms, then `Cn1c(=O)c2c(ncn2C)n(C)c1=O`, with “inactive”; and `CNNCc1ccc(C(=O)NC(C)C)cc1`, with “inactive”.
For the molecule `NC(=O)n1c(O)c(C(=O)c2cccs2)c2cc(Cl)ccc21`, the “activity change” value was -0.149% [at 46 µM, stronger effect = higher value] (inactive).
Regarding `O=C1O[C@H]([C@@H](O)CO)C(O)=C1O`, the Potency result is “inactive”.

The record behind these values is PubChem BioAssay (Tox21).
